IDE exosite FP – exo-site inhibitors of human IDE, primary screen, biochemical, fluorescence anisotropy, probe displacement; purified IDE, FL-6b probe fluorescence polarization; stronger effect = lower value; z-score at 20 µM; 6.3% of 17,000 active; AID 1259349, 2017;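 active = z-score of -3 or lower, meaning strong loss of probe binding signal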;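 also: His-tagged human IDE residues 42-1019 made in E. coli with 30 nM FL-6b probe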
* = called active by the depositor. This is one part of a sample in which hits are shown more often than they occur.

SMILES | IDE exosite FP
COc1ccc(C#Cc2ccc([C@H]3[C@H]4CN(C(=O)C5CCOCC5)CC(=O)N4[C@H]3CO)cc2)cc1 | -0.065
COc1cccc(-c2ccc([C@H]3[C@@H](CO)N4C(=O)CN(C(=O)c5cccnc5)C[C@H]34)cc2)c1 | -4.9*
O=C(Nc1cccc(F)c1)N1CC(=O)N2[C@@H](CO)[C@@H](c3ccc(Br)cc3)[C@@H]2C1 | 1.3
O=C(C[C@H]1CC[C@H]2[C@@H](COC[C@@H](O)CN2Cc2cc(F)ccc2F)O1)NCc1ccc(Oc2ccccc2)cc1 | -1.5
CCC(=O)N1CCCCN2[C@H](C1)[C@@H](c1ccc(C#Cc3ccccc3F)cc1)[C@@H]2CO | -6.5*
COc1cccc(-c2ccc(C3[C@H]4CNC[C@@H]3N4C(=O)Nc3ccc4c(c3)OCO4)cc2)c1 (stereo not given in full) | -2.8
CCC(=O)N1CC(=O)N2[C@H](CO)[C@@H](c3ccc(C#Cc4cccc(OC)c4)cc3)[C@H]2C1 | -4.2*
O=C(CN1CCOCC1)N1CCCCN2[C@H](CO)[C@H](c3ccc(Br)cc3)[C@@H]2C1 | -0.21
C/C=C/c1ccc([C@H]2[C@@H](CO)N(S(C)(=O)=O)[C@@H]2CN(CC)C(C)=O)cc1 | 0.53
O=C(CC1CC1)N1CC(=O)N2[C@H](C1)[C@H](c1ccc(C#Cc3ccc(F)cc3)cc1)[C@@H]2CO | -1.7
COCC(=O)N1CCCCN2[C@H](CO)[C@H](c3ccc(-c4ccccc4)cc3)[C@H]2C1 | -0.28
Cc1ccccc1-c1ccc([C@@H]2[C@@H](CO)N3C(=O)CN(C(=O)Nc4cccc(F)c4)C[C@H]23)cc1 | -2.1
O=C1CNC[C@@H]2[C@@H](c3ccc(C#Cc4cccnc4)cc3)[C@@H](CO)N12 | 0.14
COCC(=O)N1CC(=O)N2[C@H](CO)[C@H](c3ccc(C#Cc4cccc(OC)c4)cc3)[C@H]2C1 | -6.6*
CN1C(=O)c2cc(NC(=O)c3cccc(F)c3)ccc2OC[C@@H]2O[C@H](CC(=O)NCc3ccccc3Cl)CC[C@@H]21 | -0.41
COc1ccccc1C#Cc1ccc([C@@H]2[C@H](CO)N3CCCCN(S(C)(=O)=O)C[C@@H]23)cc1 | -18*
COc1ccc(CN2C[C@@H](O)COC[C@@H]3O[C@H](CC(=O)N(C)C)CC[C@H]32)cc1 | 1.4
O=C(c1ccccc1F)N1CC[C@H]2[C@H](CO)Nc3ccc(Br)cc3[C@H]21 | 1.4
COc1cccc(-c2ccc([C@@H]3[C@H](CO)N4CCCCN(C(=O)c5ccc6c(c5)OCO6)C[C@@H]34)cc2)c1 | -1.9
C[C@H](NC(=O)[C@@H]1[C@@H](CO)[C@@H]2Cn3c(cccc3=O)[C@@H]2N1CCC(F)(F)F)c1ccccc1 | 0.7
N#C[C@H]1[C@H](c2ccccc2C2=CCCCC2)[C@@H](CO)N1S(=O)(=O)c1ccccc1 | 1
Cc1ccc(-c2ccc([C@H]3[C@H](CO)N4C(=O)CN(C(=O)CN5CCOCC5)C[C@@H]34)cc2)cc1 | 0.8
Cn1cnc(S(=O)(=O)N2CCCCN3[C@@H](CO)[C@H](c4ccc(-c5ccccc5F)cc4)[C@@H]3C2)c1 | 0.11
Cc1cccc(-c2ccc([C@@H]3[C@@H](CO)N4C(=O)CN(C(=O)c5cccnc5)C[C@@H]34)cc2)c1 | -13*
O=C(c1ccccn1)N1CC(=O)N2[C@@H](CO)[C@@H](c3ccc(C#CC4CCCC4)cc3)[C@@H]2C1 | 2.3
SMILES | IDE exosite FP
COc1ccccc1-c1ccc([C@H]2[C@@H](CO)N3CCCCN(C(=O)c4ccncc4)C[C@@H]23)cc1 | -1.1
O=C(c1ccccc1)N1CC(=O)N2[C@H](C1)[C@@H](c1ccc(/C=C/c3ccccc3)cc1)[C@@H]2CO | -2.6
O=C(Cc1ccccn1)N1CC(=O)N2[C@H](CO)[C@H](c3ccc(-c4ccccc4)cc3)[C@@H]2C1 | -3.7*
O=C(c1cccc(F)c1)N1CCCCN2[C@@H](CO)[C@H](c3ccc(-c4ccncc4)cc3)[C@@H]2C1 | 1.1
CN(C[C@H]1[C@H](c2ccccc2)[C@@H](CO)N1CC1CC1)C(=O)c1ccc(F)cc1 | -0.13
CS(=O)(=O)N1[C@H](CO)[C@@H](c2ccc(-c3ccccc3F)cc2)[C@@H]1C#N | -3.1*
Cc1cccc(-c2ccc([C@H]3[C@H](CO)N4CCCCN(S(=O)(=O)c5cccc(C)c5)C[C@@H]34)cc2)c1 | 1.1
CO[C@@H](CN(C)S(=O)(=O)c1ccc(C)cc1)[C@@H](C)CN([C@H](C)CO)S(=O)(=O)c1cccc(Cl)c1 | 1.9
O=C(N[C@H]1CC[C@@H](CCNS(=O)(=O)c2ccc(F)cc2)O[C@@H]1CO)C1CCC1 | 2.3
COc1ccccc1-c1ccc([C@@H]2[C@@H](CO)N3CCCCN(C(=O)NC4CCCC4)C[C@H]23)cc1 | -8.4*
O=C(Cc1ccccn1)N[C@@H]1CC[C@H](CCNS(=O)(=O)c2cccc(F)c2)O[C@H]1CO | 0.46
C/C=C/c1ccc([C@H]2[C@@H](CO)N(C(=O)c3ccccc3)C23CN(C(C)=O)C3)cc1 | -1.6
O=C(C[C@H]1CC[C@H]2[C@@H](COC[C@H](O)CN2C(=O)Cc2ccccc2)O1)NC1Cc2ccccc2C1 | 0.6
COc1ccc([C@@H]2C/C=C\C[C@H](c3ccc(F)cc3)NC(=O)CCC(=O)N2)c(OC)c1 | 0.58
O=C(C[C@@H]1CC[C@H]2[C@@H](COC[C@H](O)CN2Cc2nccs2)O1)NCc1ccccc1Cl | 0.13
COc1ccc2c3c([nH]c2c1)[C@@H](CO)N(Cc1ccc(Cl)cc1)CC31CN(S(C)(=O)=O)C1 | 0.86
O=C([C@@H]1[C@@H](CO)[C@@H]2Cn3c(cccc3=O)[C@@H]2N1C(=O)CC1CC1)N1CCc2ccccc2C1 | 1.1
Cc1cccc(-c2ccc([C@@H]3[C@@H](CO)N4CCCCN(C(=O)c5ccncc5)C[C@H]34)cc2)c1 | -3.1*
O=C(c1ccncc1)N1CCCCN2[C@H](C1)[C@@H](c1ccc(-c3ccccc3)cc1)[C@@H]2CO | -0.18
OC[C@H]1[C@H](c2ccc(-c3ccccc3)cc2)[C@H]2CN(Cc3cncnc3)CCCCN21 | 0.9
OC[C@@H]1[C@H](c2ccc(-c3cccnc3)cc2)[C@H]2CN(CC3CC3)CCCCN12 | 0.7
CN(C)C(=O)c1cccc(-c2ccc([C@H]3[C@H](CO)N4CCCCN(CCC(F)(F)F)C[C@@H]34)cc2)c1 | 4.3
COCC(=O)N1CC(=O)N2[C@@H](CO)[C@H](c3ccc(-c4ccccc4)cc3)[C@@H]2C1 | -0.89
COc1ccc(-c2ccc([C@@H]3[C@@H](CO)N4C(=O)CN(Cc5ccc(F)cc5)C[C@@H]34)cc2)cc1 | 3.6
CN1C(=O)c2cc(NS(C)(=O)=O)ccc2OC[C@H]2O[C@@H](CC(=O)NCc3ccccc3)CC[C@@H]21 | 0.18
SMILES | IDE exosite FP
CN1C(=O)c2cc(NC(=O)Nc3ccccc3Cl)ccc2OC[C@H]2O[C@@H](CC(=O)NCCCN3CCOCC3)CC[C@@H]21 | -6.1*
Cn1cnc(S(=O)(=O)N2CCCCN3[C@H](CO)[C@H](c4ccc(C#CC5CCCC5)cc4)[C@H]3C2)c1 | 1.9
COc1ccc(NC(=O)N2CCCCN3[C@H](C2)[C@H](c2ccc(-c4ccccc4C)cc2)[C@@H]3CO)cc1 | 4.2
COc1ccccc1C#Cc1ccc([C@@H]2[C@H]3CN(S(C)(=O)=O)CCCCN3[C@H]2CO)cc1 | -12*
C[C@@H]1CCCCO[C@@H](CN(C)S(=O)(=O)c2cn(C)cn2)[C@H](C)CN([C@@H](C)CO)C(=O)c2cc(NC(=O)Nc3cccc4ccccc34)ccc2O1 | -0.49
CN(C)CC(=O)N1CCCCN2[C@H](C1)[C@H](c1ccc(-c3ccccc3)cc1)[C@@H]2CO | 1.5

Screening results from PubChem.
